GSH fluor = compound fluoresces at 488/530 nm on GSH beads; actives 0.25% (n = 190,000); fluorescence (KMESF) at 10 µM; GSH beads flow cytometry, compound fluorescence 488/530 nm; stronger effect = higher value; in the data active = fluorescence above about 89;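 also: glutathione beads carrying GST-tagged Bcl family fusion proteins plus one bare bead set; values are compound well signal with DMSO vehicle wells as background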
Avidin bead fluor = compound fluoresces at 488/530 nm on avidin beads; compound fluorescence 488/530 nm, flow cytometry; stronger effect = higher value; fluorescence (KMESF) at 10 µM; actives 0.38% (n = 220,000); in the data active = fluorescence above about 47
RGS7-Gao reg = modulates binding of RGS7 to human Galphao; binding response (% of control), % at 10 µM; P09471; Multiplexed bead flow cytometry; actives lie on both sides; actives 0.35% (n = 220,000); in the data active = binding response below about 49% or above about 150%; inconclusive = no clear call, values can overlap the other calls; inactive = in between;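 also: fluorescent Galphao held in activated GDP-AlF4 state binding bead-coupled RGS7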
Target sequence (P09471 whole entry, looked up): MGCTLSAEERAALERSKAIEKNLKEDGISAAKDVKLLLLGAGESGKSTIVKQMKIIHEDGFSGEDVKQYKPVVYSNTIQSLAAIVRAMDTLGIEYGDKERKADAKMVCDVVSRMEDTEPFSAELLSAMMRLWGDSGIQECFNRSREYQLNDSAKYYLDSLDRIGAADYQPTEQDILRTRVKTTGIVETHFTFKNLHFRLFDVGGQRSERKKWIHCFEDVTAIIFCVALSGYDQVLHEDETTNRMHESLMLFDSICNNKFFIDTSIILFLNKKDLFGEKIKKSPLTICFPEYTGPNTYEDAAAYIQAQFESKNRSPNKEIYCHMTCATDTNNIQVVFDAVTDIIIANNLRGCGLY
RGS4-Gao reg = human RGS4-Galphao interaction regulation | P09471 | Multiplexed bead flow cytometry, RGS4-Galphao binding; actives lie on both sides | binding response (% of control), % at 10 µM | actives 0.33% (n = 220,000); in the data active = binding response below about 49% or above about 150%; inactive = in between;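 also: fluorescent Galphao activated with aluminum fluoride binding bead-coupled RGS4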
RGS8-Gao reg = modulates binding of RGS8 to human Galphao; actives 0.34% (n = 220,000); multiplexed bead flow cytometry; actives lie on both sides; response (percent of control binding), % at 10 µM; in the data active = response below about 60% or above about 140%; inactive = in between;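 also: Galphao activated as the GDP aluminium fluoride complex binding bead-coupled RGS8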
RGS16-Gao = modulates binding between human RGS16 and Galphao | AID 1441 | actives 0.38% (n = 220,000) | binding response (% of control), % at 10 µM | O15492+P09471 | bead-based flow cytometry RGS16-Galphao binding, fluorescence; actives lie on both sides;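 also: Galphao activated by GDP with aluminum fluoride before binding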
RGS-Gao = regulators of human RGS4-Galphao interaction; multiplexed bead flow cytometry, RGS–Galpha-o binding; RGS4–Galpha-o binding response, % at 10 µM; shares compounds with RGS16-Gao; actives 99% (n = 1,600); AID 1504;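 also: fluorescently labeled Galpha-o bound to GDP with aluminium fluoride binding biotinylated RGS beads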
Target sequence (P09471 whole entry, looked up): as above
Target sequence (P49798 whole entry, looked up): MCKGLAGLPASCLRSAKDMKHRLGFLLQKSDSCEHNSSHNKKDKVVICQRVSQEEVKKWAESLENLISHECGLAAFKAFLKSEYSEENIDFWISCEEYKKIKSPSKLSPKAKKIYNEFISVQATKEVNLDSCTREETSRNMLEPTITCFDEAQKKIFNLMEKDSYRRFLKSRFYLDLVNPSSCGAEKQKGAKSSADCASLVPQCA
Avidin counter = interferes with biotinylated probe binding to avidin beads. shares compounds with RGS16-Gao. streptavidin beads, fluorescein-biotin binding, flow cytometry. inhibition, % at 10 µM. 1,700 tested, under 10 active;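 active = inhibition above 50%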;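 also: median green fluorescence of gated singlet beads compared with DMSO control wells; 0% = DMSO wells and 100% = complete loss of bead fluorescence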
RGS8-Gao confirm = confirmation of regulators of human RGS8-Galphao interaction | shares compounds with RGS16-Gao | bead-based flow cytometry RGS8-Galphao binding, fluorescence; actives lie on both sides | binding response (% of control), % at 10 µM | actives 3% (n = 1,700) | AID 1836; in the data active = binding response below about 72% or above about 130%; inactive = in between;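 also: Galphao activated as GDP AlF4 complex before binding bead RGS8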
RGS7-Gao single = confirmation of regulators of human RGS7-Galphao interaction; actives 7.8% (n = 1,700); shares compounds with RGS16-Gao; bead-based flow cytometry RGS7-Galphao binding; actives lie on both sides; response (percent of control binding), % at 10 µM; in the data active = response below about 75% or above about 130%; inactive = in between;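 also: fluorescent Galphao activated with GDP and aluminum fluoride binding bead-coupled RGS7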
RGS16-Gao conf = confirmation of regulators of human RGS16-Galphao interaction | shares compounds with RGS16-Gao | bead-based flow cytometry, RGS16-Galphao binding; actives lie on both sides | response (% of control binding), % at 10 µM | actives 4% (n = 1,700) | AID 1838; in the data active = response below about 74% or above about 130%; inactive = in between;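 also: Galphao activated as the GDP aluminium fluoride complex binding bead-coupled RGS16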
RGS4-Gao single = confirmation of regulators of human RGS4-Galphao interaction; shares compounds with RGS16-Gao; RGS4-Galphao binding, multiplexed bead flow cytometry; actives lie on both sides; binding response (% of control), % at 10 µM; actives 4% (n = 1,700); in the data active = binding response below about 74% or above about 130%; inactive = in between
RGS19-Gao conf = RGS19-Galphao interaction regulation, single point confirmation | bead-based flow cytometry RGS19-Galphao binding; actives lie on both sides | actives 5% (n = 1,700) | shares compounds with RGS16-Gao | response (percent of control binding), % at 10 µM | AID 1841; in the data active = response below about 50% or above about 160%; inactive = in between;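 also: 100% = no compound control and 0% = blank background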
* hit, by the source's call; i = inactive; ? = inconclusive; nt = no result shown; [ ] = dose if it differs, or a comment. Sampled rows, rich in hits. Any-hit rate of the full collection: about 1.2%. Unless noted, no rule for the calls is given here.

SMILES	GSH fluor	Avidin bead fluor	RGS7-Gao reg	RGS4-Gao reg	RGS8-Gao reg	RGS16-Gao	Avidin counter	RGS8-Gao confirm	RGS7-Gao single	RGS16-Gao conf	RGS4-Gao single	RGS19-Gao conf	others
O=C(CCc1nc2ccccc2c(=O)[nH]1)Nc1ccc(Cl)c(Cl)c1	4	7	85.7	85.9	68.9	9.1*	1.5	101.6	101.6	100.8	98.1	107.0	RGS-Gao=85.9*
COc1cc(C2NC(=S)NC(C)=C2C(=O)Nc2ccc(C)cc2)ccc1O (stereo unspecified)	12	12	100.6	100.1	103.0	105.2	nt	nt	nt	nt	nt	nt
CC(=O)Cc1cc2cc([N+](=O)[O-])ccc2oc1=O	nt	5	?	101.2	100.6	103.0	nt	nt	nt	nt	nt	nt
Cc1cc(N2CCN(c3nnnn3-c3ccccc3)CC2)n2ncnc2n1	31	3	119.9	130.9	140.1*[activator]	553.7	0.1	95.5	84.8	95.4	90.0	110.7	RGS-Gao=130.9*
Cc1[nH]c2ccccc2c1/C=N/NC(=S)NC(C)C	18	16	175.6*[activator]	124.7	102.0	117.8	2.2	107.7	258.8*[activator]	148.7*[activator]	184.4*[activator]	230.5*[activator]	RGS-Gao=124.7*
COc1ccc(/C=C\C(=O)NCc2ccc3c(c2)cc(C)n3C)cc1OC	15	4	79.3	79.4	70.8	22.9*	nt	nt	nt	nt	nt	nt	RGS-Gao=79.4*
CC(=O)NCCNS(=O)(=O)c1ccc(C)c([N+](=O)[O-])c1	nt	5	117.7	115.4	107.8	112.6	nt	nt	nt	nt	nt	nt
Cc1ccc(S(=O)(=O)NC2(C(F)(F)F)C(=O)Nc3c2c(=O)[nH]c(=O)n3-c2ccccc2)cc1 (stereo unspecified)	5	88*	162.1*[activator]	113.0	118.1	152.2	-1.6	100.7	101.6	101.4	101.8	85.5	RGS-Gao=113.0*
O=C(Cn1cnc2cc([N+](=O)[O-])ccc2c1=O)Nc1ccc(N2CCOCC2)cc1	nt	10	?	100.0	100.2	98.4	nt	nt	nt	nt	nt	nt
CC(C)Oc1ccc(Cc2cnc(N)nc2N)cc1	40	8	132.0	136.6	163.2*[activator]	i	-0.3	103.8	103.1	102.4	103.6	100.4	RGS-Gao=136.6*
Cc1nn(C)c(C(=O)N/N=C/c2ccc(Br)cc2)c1Cl	10	6	40.1*	46.2*	58.0*	40.9	1.6	99.7	103.5	100.8	100.6	100.0
CCOc1ccccc1CN1CCN(Cc2nc3c(s2)CCCC3)CC1CCO (stereo unspecified)	13	11	111.1	114.4	115.2	120.9	nt	nt	nt	nt	nt	nt
Cc1ccc(CC(=O)O/N=C(\N)Cc2ccc([N+](=O)[O-])cc2)cc1	7	9	88.2	92.0	78.0	16.9*	nt	nt	nt	nt	nt	nt	RGS-Gao=92.0*
CNc1nc(-c2ccc3c(c2)CCN3C(=O)c2ccccc2C)cs1	18	3	55.7	83.8	59.5*	109.2	-0.1	102.3	102.3	101.9	101.4	97.9	RGS-Gao=83.8*
CCN(CC)C(=O)c1ccccc1NS(C)(=O)=O	18	9	95.0	97.7	107.0	116.4	nt	nt	nt	nt	nt	nt
O=C(Nc1ccccc1-c1nnn(CC(=O)N2CCOCC2)n1)c1ccccc1F	18	10	103.8	101.2	101.7	103.8	nt	nt	nt	nt	nt	nt
COc1ccc(NC(=O)CN2CCN(CC(=O)Nc3ccc4c(c3)OCO4)CC2)cc1	35	4	95.6	94.1	97.9	98.9	nt	nt	nt	nt	nt	nt
CCCCCCn1c(N)c(C#N)c2ccc([N+](=O)[O-])cc2c1=O	12	10	98.9	102.4	101.5	104.7	nt	nt	nt	nt	nt	nt
N#C/C(=C\c1c(Cl)cccc1Cl)c1nc2ccccc2[nH]1	nt	9	?	101	102	105	nt	nt	nt	nt	nt	nt
COc1ccc2cc(-c3[nH]ncc3CN3CCCC3c3nonc3C)ccc2c1 (stereo unspecified)	56	10	101.6	101.8	102.4	104.8	nt	nt	nt	nt	nt	nt
COC(=O)c1nc2n(n1)C(c1ccc(OC)c(OC)c1)C(C(=O)OC1CCCCC1)=C(C)N2 (stereo unspecified)	54	2	88.3	81.9	87.9	-38.1*	1.3	102.9	100.2	97.4	101.6	92.8	RGS-Gao=81.9*
CCOC(=O)c1c(-c2ccc(OC)cc2)cn2ccccc12	12	9	100.9	99.1	100.5	98.6	nt	nt	nt	nt	nt	nt
CCSc1nnc(NC(=O)C(C)(C(F)(F)F)C(F)(F)F)s1	47	4	109.0	112.4	119.1	287.6*[activator]	-0.2	100.8	94.2	96.9	95.6	64.6	RGS-Gao=112.4*
CC(C)(C)NC(=O)c1cccc2c1OC(C)(C)C2	12	1	89.2	87.3	65.6	20.2*	-0.5	97.8	93.5	100.2	98.2	79.7	RGS-Gao=87.3*
Oc1ccccc1-n1nc2ccc3nonc3c2n1	nt	7	?	95.4	97.6	94.2	nt	nt	nt	nt	nt	nt
SMILES	GSH fluor	Avidin bead fluor	RGS7-Gao reg	RGS4-Gao reg	RGS8-Gao reg	RGS16-Gao	Avidin counter	RGS8-Gao confirm	RGS7-Gao single	RGS16-Gao conf	RGS4-Gao single	RGS19-Gao conf	others
O=C(CCC(=O)OCc1ccc(Cl)cc1)Nc1cccc([N+](=O)[O-])c1	21	2	46.1*	50.9	58.4*	44.2	nt	nt	nt	nt	nt	nt	RGS-Gao=50.9*
O=C(NCC(=O)N(Cc1ccccc1)C(C(=O)NC1CCCC1)c1ccco1)c1ccco1 (stereo unspecified)	29	12	96.7	95.2	98.9	103.5	nt	nt	nt	nt	nt	nt
Cc1cc(NC(=O)CSc2nc(C(C)C)nc3sc(C)c(C)c23)no1	31	12	100.6	97.8	100.4	102.0	nt	nt	nt	nt	nt	nt
N#CC1=C(N)N(c2ccccc2)C2=C(C(=O)CCC2)C1c1ccsc1 (stereo unspecified)	52	2	94.8	96.0	84.6	16.1*	1.4	102.2	103.3	103.0	108.0	104.7	RGS-Gao=96.0*
N#Cc1cccc(C(c2nnnn2Cc2ccccc2)N2CCCC2)c1 (stereo unspecified)	36	7	107.1	101.8	102.1	107.1	nt	nt	nt	nt	nt	nt
Cc1cc(C)c(S(=O)(=O)N2CCCOC2CNC(=O)C(=O)NCCc2c[nH]c3ccccc23)c(C)c1 (stereo unspecified)	10	14	104.5	103.4	101.8	105.4	nt	nt	nt	nt	nt	nt
O=C(N/N=C/c1cc([N+](=O)[O-])ccc1Cl)c1cc(-c2ccccc2)nc2ccccc12	nt	7	?	97.5	104.3	105.2	nt	nt	nt	nt	nt	nt

Screens from PubChem.
